FLuc modulator = inhibits or activates purified firefly luciferase, miR-21 counter-screen; P08659; hit rate 6.9% among 360,000; AID 588342; Potency, µM (highest dose often 57.5 µM), inactives show at the highest dose activity change, negative = inhibition, most hits filed as inhibitors; purified FLuc, Km substrates, luminescence inhibition;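 further: plate controls were vehicle for no effect and reference inhibitor for full effect; nearly all actives have a fitted effect of over 55% in size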
Target sequence (P08659 whole entry, looked up): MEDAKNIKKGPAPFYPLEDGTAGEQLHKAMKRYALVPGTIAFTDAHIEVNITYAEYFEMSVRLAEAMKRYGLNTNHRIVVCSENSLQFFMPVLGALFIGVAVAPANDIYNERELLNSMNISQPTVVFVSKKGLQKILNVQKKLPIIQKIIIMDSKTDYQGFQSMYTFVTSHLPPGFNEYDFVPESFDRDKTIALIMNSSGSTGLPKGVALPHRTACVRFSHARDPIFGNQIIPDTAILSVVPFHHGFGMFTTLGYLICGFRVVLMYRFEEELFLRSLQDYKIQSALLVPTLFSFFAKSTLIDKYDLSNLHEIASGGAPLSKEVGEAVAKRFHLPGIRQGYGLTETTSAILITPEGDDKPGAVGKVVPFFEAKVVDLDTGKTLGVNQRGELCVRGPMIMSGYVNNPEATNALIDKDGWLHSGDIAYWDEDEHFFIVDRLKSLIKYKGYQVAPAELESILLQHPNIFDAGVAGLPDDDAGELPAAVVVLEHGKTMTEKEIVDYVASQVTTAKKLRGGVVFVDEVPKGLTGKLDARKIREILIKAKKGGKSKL
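Biochemical qHTS of compounds, final roughly 60 µM downward over six points, against 10 nM purified firefly luciferase using Km concentrations of substrates (10 uM D-luciferin, 10 uM ATP) in Tris acetate pH 7.5 buffer; luminescence output.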
ELG1 repair inh = inhibitors of ELG1-dependent DNA repair in HEK293T cells; HEK293T ELG1-luciferase reporter, luminescence, 16 h; DNA damage induced by 5-fluorouridine; Potency, µM (top dose mostly 46.1 µM), for inactives: top-dose activity change, negative = inhibition, actives largely listed as inhibitors; hit rate 2.3% among 330,000; AID 504467; further: on the % scale 0 is the no-effect control and ±100 the full control effect; nearly all actives have a fitted effect of over 55% in size
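Overnight (16 hr) co-exposure of 2,000 cells/well to 5-fluorouridine and compound at 37 °C preceded detection. Luciferase was quantified via ONE-Glo luminescence; loss of signal denotes inhibition.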
NPC1 promoter act = activates the NPC1 promoter | Huh7 NPC1 promoter luciferase reporter, 24 h | Potency, µM (titrated, usually from 9.22 µM), inactives show at the top dose activation, actives largely listed as activators | hit rate 2.4% among 320,000; further: % of control where 0% means no effect; nearly all actives have a fitted effect of over 60% in size
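Luminescence from an NPC1 promoter-driven luciferase reporter in stably transfected Huh7 cells was measured after 24 h compound treatment at 37 °C, followed by 10 min ambient incubation with luciferase detection reagent.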
Rab9 promoter act = activates the Rab9 promoter; Huh7 Rab9 promoter-luciferase reporter, luminescence, 24 h; Potency, µM (titrated, usually from 9.22 µM), for inactives: top-dose activation, negative = inhibition, actives largely listed as activators; hit rate 2.8% among 320,000; AID 485297; further: % of control where 0% means no effect; nearly all actives have a fitted effect of over 60% in size
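Huh7 reporter line, Rab9 promoter upstream of luciferase. Compound exposure 24 h at 37 °C in reduced-serum medium with 10% FBS. Read-out: luminescence.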
ELG1 genotox = induces genotoxicity in HEK293T cells with luciferase-tagged ELG1; HEK293T ELG1-luciferase reporter, luminescence, 16 h; Potency, µM (highest dose often 46 µM), without a hit: at the highest dose activity change, positive = activation, hits mostly activators; hit rate 1.3% among 330,000; AID 504466; further: % of control where 0% means no effect; nearly all actives have a fitted effect of over 60% in size
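HEK293T cells expressing luciferase-tagged ELG1 were exposed to compound or DMSO vehicle for 16 hr at 37 °C and 5% CO2. Luciferase activity was then measured with ONE-Glo after 30 min at room temperature.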
SMN2 splice up = increases expression of the SMN2 splice variant | AID 1458 | hit rate 2.8% among 210,000 | Potency, µM (doses to about 46.1 µM), for the others: at the highest dose activity change, positive = activation, most hits filed as activators | HEK293 SMN2-luciferase splicing reporter, luminescence, 30-36 h; further: % of control where 0% means no effect; nearly all actives have a fitted effect of over 55% in size
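HEK293 cells carry an SMN2 minigene-luciferase reporter in which exon 7 inclusion puts luciferase in frame. Cells were seeded at 2000 cells/well, attached for 10-12 hours, then exposed to compounds for 30-36 hours at 37C before ONE-Glo luminescence.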
Numbers without * were called inactive; ? = inconclusive; . = no result given; [ ] = another dose, or the depositor's remark. In the library only some 9.2% were active in any assay of this set; here they are far more common. The call rests on the fitted dose curve; in most records, active means well fitted curve in the direction sought with a large enough effect; inconclusive means small, poorly fitted or top-dose-only effect, or another doubt; inactive means no such curve, though single readings can be large; an effect the other way counts as inactive or inconclusive. Potency means the concentration at half of the fitted maximal effect.

SMILES | FLuc modulator | ELG1 repair inh | NPC1 promoter act | Rab9 promoter act | ELG1 genotox | SMN2 splice up
O=[N+]([O-])c1cccc(/C=N/Nc2nc(NCc3ccccc3)nc(N3CCOCC3)n2)c1O | 17µM* | 21µM* | -4% | -6% | -15% | .
Cc1cc(/C=C2\NC(=O)NC2=O)c(C)n1-c1ccc(N2CCOCC2)cc1 | -2% | ? | 5% | 2% | -2% | .
C=CCSc1n[nH]c(-c2ccc(OC)cc2)n1 | 15µM* | ? | 2.8µM* | 2µM* | 3.3µM* | 14µM*
CCN(Cc1ccccc1)S(=O)(=O)c1ccc(C(=O)Nc2nnc(C3CC3)o2)cc1 | 2% | 12µM* | -12% | -7% | -12% | -63%
Cc1ccccc1NC(=S)c1ccc2ccccc2n1 | 13µM* | ? | 23% | -2% | ? | .
O=C(CSc1ncn[nH]1)Nc1ccc(OCc2ccccc2)cc1 | 17µM* | ? | 29% | ? | ? | ?
Cc1ccc(NC(=O)N2C(=O)C3(OCCO3)c3ccccc32)cc1 | ? | ? | 3.2µM* | 2µM* | ? | ?
CCOc1ccc(-n2nc3cc(C)c(NC(=O)c4cc(OCC)c(OCC)c(OCC)c4)cc3n2)cc1 | 0% | . | . | . | . | 0%
CCOc1cc(/C=C2\C(=O)N(c3nc(-c4ccc(Br)cc4)cs3)N=C2c2ccccc2)ccc1O | 1% | ? | -8% | -4% | 0% | -42%
Cc1ccc2c(c1)sc1ncc(NC(=O)c3ccc(F)cc3)c(=O)n12 | -5% | ? | -4% | -1% | 5% | -13%
CCOC(=O)c1c(NC(=O)c2noc(C)c2[N+](=O)[O-])sc(C(C)=O)c1C | ? | -6% | 1% | -2% | 0% | -10%
COc1ccccc1N1CCN(c2ncnc3c2c(-c2ccccc2)cn3-c2cccc(C)c2)CC1 | 1% | . | . | . | . | .
Cc1sc2ncnc(N=Nc3c(O)[nH]c4ccccc34)c2c1C | 0.85µM* | -27% | 16% | ? | 3% | -13%
Cc1cc(C)cc(OCC(=O)Nc2ccncc2)c1 | -2% | 16µM* | 0% | 1% | -5% | .
NC(=O)NC(=O)C(c1ccccc1)N1CCN(S(=O)(=O)c2ccc(Br)s2)CC1 (configuration not stated) | 1% | ? | 1% | -5% | -5% | .
COc1ccc(C(=O)OCC(=O)c2c[nH]c3ccccc23)cc1OC | -13% | ? | 21% | 19% | 0% | .
CC1=CC(C)(C)N(C(=O)CSc2nnc(-c3ccc(C)cc3)o2)c2ccc(C)cc21 | -2% | -9% | -2% | -4% | -4% | -21%
COc1ccc(NC(=O)c2ccc3snnc3c2)cc1 | 9.5µM* | ? | ? | 2.8µM* | ? | 13µM*
CCn1c(CNC(=O)C23CC4CC(CC(C4)C2)C3)nnc1SCC(=O)Nc1ccccc1 | -1% | . | . | . | . | 3%
COC(=O)c1ccc(/C=C/c2ccc3cccc(OC)c3n2)cc1 | 5.4µM* | ? | 0% | 3% | -5% | -4%
CCOC(=O)CCc1c(C)c2ccc(OCC)c(C)c2oc1=O | 12µM* | ? | 2% | -8% | 10% | -6%
N/C(=N\OC(=O)CCC1CCCC1)c1ccncc1 | 13µM* | ? | -4% | 2%[1.84 µM] | 9% | 3%
CN(C)S(=O)(=O)c1cccc(NC(=S)N/N=C/C(c2ccccc2)c2ccccc2)c1 | -3% | 13% | -2% | -1% | -1% | 8%
O=C(Nc1nc(-c2ccccc2)cs1)NC1CCCCC1 | ? | ? | 17% | 20% | 23µM* | -28%
COc1cc(OC)c(NC(=O)C(C)n2c(=O)cc(-c3ccccc3)c3c(C)nn(C)c32)cc1Cl (configuration not stated) | -10% | . | . | . | . | .
SMILES | FLuc modulator | ELG1 repair inh | NPC1 promoter act | Rab9 promoter act | ELG1 genotox | SMN2 splice up
CCc1cccc(NC(=O)c2cnn(-c3ccccc3)c2C)c1 | 2.1µM* | ? | 0.89µM* | 2.2µM* | 1.8µM* | .
CCn1c(C(=O)N2CCCC(C(=O)NCCCc3ccccc3)C2)cc2sccc21 (configuration not stated) | -11% | 21µM* | -2% | -2% | -10% | -62%
CCc1ccc2oc(-c3cccc(NC(=O)COc4ccccc4Cl)c3)nc2c1 | ? | . | . | . | . | 23%
CCOC(=O)c1cnc2ccc(OC)cc2c1NCCc1ccc(OC)c(OC)c1 | -19% | 21µM* | -5% | -20% | -7% | -8%
COc1cccc(OCc2nc3ccccc3n2CCOc2cccc(C)c2)c1 | -18% | . | . | . | . | 12%
CCCOc1ccc(C(=O)Nc2ccc(S(=O)(=O)Nc3cc(C)nc(C)n3)cc2)cc1 | 15µM* | -6% | 1% | -1% | -4% | .
CCOC(=O)c1cccc(NC(=O)c2cnn(-c3ccccc3)c2-n2cccc2)c1 | -11% | . | . | . | . | -40%
CCOc1ccc(S(=O)(=O)N2CCC(C(=O)NCc3ccccn3)CC2)cc1 | 2% | 17% | -1% | -2% | 0% | .
O=C(NC(=O)N1CCN(C(c2ccccc2)c2ccccc2)CC1)c1ccccc1 | 0% | ? | -3% | -4% | -5% | .
N/C(=N\OC(=O)c1ccc2ccccc2c1)c1ccncc1 | 1.9µM* | ? | 1.3µM* | 1.4µM* | 4.6µM* | .
COC(=O)c1c(-c2ccc(Cl)cc2)noc1N1CCN(c2ccc(C)cc2C)CC1 | -7% | . | . | . | . | .
COC(=O)c1ccc2[nH]c3c(c2c1)CC(C)CC3 (configuration not stated) | 12µM* | ? | 20% | 11% | ? | .
CCSc1ccccc1-c1nc(-c2ccncc2)no1 | ? | -9% | ? | 29% | 19% | .
CC(=O)Nc1ccc(Nc2nc(-c3sc(C)nc3C)cs2)cc1 | 21µM* | ? | -5% | -1% | -9% | .
CNC(=O)c1sc(-c2cccs2)nc1C | -1% | ? | 9% | 15% | 10% | 18%
Cc1cccc(N2CCN(C(=O)c3cccc(S(=O)(=O)N4CCCCC4)c3)CC2)c1C | . | 13µM* | . | . | -4% | .
CCN(CC)CCN1C(=O)c2ccccc2NC1c1ccc(F)cc1 (configuration not stated) | 2% | -4% | -4% | 8% | 0% | 9%
CC1CCCC(NC(=O)c2ccc(COc3ccccc3)o2)C1C (configuration not stated) | -8% | -23% | 2% | -5% | 1% | .
CN(C)C=Nc1ccc(Cl)c(Cl)c1 | -13% | 6% | -2% | -5% | 2% | .
CN(C)c1ccc(NC(=O)c2ccc(N3CCOCC3)nc2)cc1 | 15µM* | ? | 22% | 16% | 22% | .
